Only some compounds are listed: those with a hit (about 1.3% of all), similar ones and a draw of the others.
Giardia killer: Small Molecules that selectively kill Giardia lamblia: qHTS | Giardia lamblia trophozoite viability | activity change, % at 7.66 µM, hits read low | 0.15% of 340,000 active | AID 540267, 2011; in the data active = activity change below about -80%; inconclusive = between about -30% and that limit;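 also: parasites exposed to compound for two days anaerobically before the ATP read; % is scaled to controls: 0 for no effect and ±100 for the full control effect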
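Giardia trophozoites, 100 cells per well, were exposed to compounds for 48 hrs at 37 deg C under anaerobic conditions; viability was then read as ATP content by bioluminescence after 15-30 min at room temperature.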
PINK1 modulator: A Quantitative High throughput Screen to Identify Chemical Modulators of PINK1 Expression. AID 624263, 2012. Potency, µM (top dose mostly 76.6 µM), for inactives: top-dose activation (PINK1 increase), usual class: activators. PINK1 immunofluorescence, high-content cytometry, 24 h. 0.2% of 410,000 active; active = well fitted activation curve with a large enough effect; inconclusive = small, poorly fitted or top-dose-only effect; cell line not stated here; also: potency is read from the fitted curve at half-maximal effect; % of control where 0% means no effect; nearly all actives have a fitted effect of over 65% in size
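Readout is PINK1 immunofluorescence, quantified alongside mitochondrial, cell and nuclear markers by laser-scanning microplate cytometry. Cells from a stable line were exposed to compound titrations (5 concentrations) for 24 hours, with CCCP controls.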
ERG Ets-DNA blk: qHTS for Small Molecule Inhibitors of the ERG Ets/DNA interaction; Transcriptional regulator ERG (Homo sapiens), P11308; fluorescence polarization, His-ERG Ets domain / labelled DNA; Potency, µM (highest dose often 76.9 µM), without a hit: at the highest dose FP activity, negative = inhibition, most hits filed as inhibitors; 0.028% of 370,000 active; AID 624246, 2012; active = well fitted inhibition curve with a large enough effect in the polarisation, with a control signal flat; inconclusive = small, poorly fitted or top-dose-only effect, or effect the other way, or a change in a side signal; inactive = no such curve, though single readings can be large or run the other way; the % refers to the polarisation;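 also: polarization taken with two DNA probes labelled with fluorescein and Texas red; potency is read from the fitted curve at half-maximal effect; % of control where 0% means no effect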
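His-tagged ERG Ets domain (1 uM in the protein solution; 300mM KCl, 50mM Tris-HCl, 1mM EDTA, 1mM DTT, pH 7.5) received compound, then a probe mix of 5 nM fluorescein-DNA and 100nM Texas-615-DNA. Fluorescence polarization was read for both dyes.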
ALOX12 inh: Primary qHTS assay for inhibitors of human arachidonate 12S-lipoxygenase (ALOX12): Round 2; purified 12hLO, xylenol orange hydroperoxide absorbance; Potency, µM (highest dose often 108 µM), without a hit: at the top dose activity change, negative = inhibition, actives largely listed as inhibitors; 1.1% of 580,000 active; AID 1671190, 2021; also: potency is read from the fitted curve at half-maximal effect; % is scaled to controls: 0 for no effect and ±100 for the full control effect
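Purified human 12hLO at 150 nM in 25 mM Hepes, 0.01% Triton X-100, pH 7.0, preincubated 15 min at room temperature with compound. Reaction started with 40 uM arachidonic acid, 30 min at room temperature. Hydroperoxide measured by Fe-xylenol orange, 573/405 nm absorbance ratio.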
miR-21 reporter: qHTS Assay for Modulators of miRNAs and/orActivators of miR-21. HeLa miR-21 FLuc reporter, luciferase, 48 h. Potency, µM (highest dose often 38.3 µM), without a hit: at the top dose activity change, positive = activation, usual class: activators. 340,000 tested, under 10 active. AID 2288, 2010;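 also: % of control where 0% means no effect; miR-21 action dims this reporter so a rising signal means less miR-21 action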
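Luminescence from a firefly luciferase reporter carrying a miR-21 binding site downstream, stably expressed under a CMV promoter in HeLa cells that make miR-21 endogenously, reports miRNA modulation after 48 h compound exposure up to approximately 40uM final.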
PTHR1 ag: qHTS for PTHR1 Agonists: Primary Screen; HEK293 GP2 PTHR1 cells, GloSensor cAMP luminescence, 1 h; Potency, µM (doses to about 115 µM), without a hit: at the top dose activation, most hits filed as activators; 0.075% of 410,000 active; AID 743266, 2014; also: potency is read from the fitted curve at half-maximal effect; nearly all actives have a fitted effect of over 55% in size
Target sequence (Q03431 whole entry, looked up): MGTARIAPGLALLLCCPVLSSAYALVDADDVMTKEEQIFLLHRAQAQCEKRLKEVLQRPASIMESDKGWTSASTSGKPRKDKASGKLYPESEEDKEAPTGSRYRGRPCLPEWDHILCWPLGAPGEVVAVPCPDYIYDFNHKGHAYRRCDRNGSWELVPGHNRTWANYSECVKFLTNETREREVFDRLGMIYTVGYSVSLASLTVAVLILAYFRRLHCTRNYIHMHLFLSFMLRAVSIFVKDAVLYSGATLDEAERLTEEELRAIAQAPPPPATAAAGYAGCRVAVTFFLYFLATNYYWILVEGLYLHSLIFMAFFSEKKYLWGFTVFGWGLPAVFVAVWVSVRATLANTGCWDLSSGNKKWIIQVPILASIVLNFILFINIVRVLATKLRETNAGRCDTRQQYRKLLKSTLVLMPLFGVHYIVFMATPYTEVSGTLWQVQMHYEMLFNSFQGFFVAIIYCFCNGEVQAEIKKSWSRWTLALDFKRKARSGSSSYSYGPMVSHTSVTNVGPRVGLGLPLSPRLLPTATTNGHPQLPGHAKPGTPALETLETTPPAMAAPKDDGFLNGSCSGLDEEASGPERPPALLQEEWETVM
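HEK-293-derived GP2 cells expressing PTHR1 and a GloSensor cAMP reporter, 3,000/well, plated overnight, given luciferin plus IBMX (each 0.5 mM as added) for 1 h at 37 °C, then compound for 1 h at 37 °C. Luminescence was read after 15 min at room temperature.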
* = called active by the depositor; i = inactive; ? = inconclusive; / = not tested or not shown; [ ] = another dose, or the depositor's remark. Unless noted, calls follow the shape of the dose curve; as a rule, active = well fitted curve in the direction sought with a large enough effect; inconclusive = small, poorly fitted or top-dose-only effect, or another doubt; inactive = no such curve, though single readings can be large; an effect the other way counts as inactive or inconclusive.

SMILES | Giardia killer | PINK1 modulator | ERG Ets-DNA blk | ALOX12 inh | miR-21 reporter | PTHR1 ag
O=C1C(n2ccc3ccccc32)c2ccccc2N1Cc1ccc(C(F)(F)F)cc1 (stereo not given) | / | / | / | 32µM* | / | /
CN(C)c1nc(=NCc2cccs2)ss1 | -81* | 0% | / | 16µM* | / | -4%
O=C(Nc1cccc([N+](=O)[O-])c1)c1cc2ccccc2cc1O | 3 | 2.5µM* | 5% | ? | 13% | -32%
Cc1cccc(Nc2nc(-c3ccc(O)c(O)c3)cs2)n1 | -4 | 10% | -4% | 28µM* | -82% | i
Cc1ccc(C)c(NC(=O)c2ccccc2O)c1 | -29 | 16µM* | 7% | 0% | -8% | -15%
O=C(Cc1ccccc1)Nc1sc2c(c1C(=O)Nc1ccc(Cl)cc1)CCCC2 | 0 | 2% | -5% | 16µM* | -2% | -70%
COCCCN1C(=O)C(=O)/C(=C(/O)c2ccc(C)cc2)C1c1ccccc1 (stereo not given) | 7 | 0% | -5% | 7.1µM* | -6% | ?
COCCNC(=S)N/N=C(\C)c1ccc2cc(OC)ccc2c1 | 8 | 2% | -6% | 35µM* | -15% | -14%
CCCSc1ncc(Cl)c(C(=O)Nc2sc3c(c2C(N)=O)CCCC3)n1 | / | 8.9µM* | -2% | -33% | -2% | i
CN(C)CC(C)(C)CNC(=S)NCCc1ccccc1 | / | / | / | 23% | / | /
O=[N+]([O-])c1cccc(C2Nc3cccc4cccc(c34)N2)c1 | 5 | 1% | 8% | ? | -1% | -7%
COc1ccc(/C=C2/CCn3c2nc2cc(Cl)ccc2c3=O)cc1O | / | / | / | 1.8µM* | / | /
N#Cc1ccc(COC(=O)C2CC(=O)N(CCc3ccccc3)C2)cc1 (stereo not given) | -1 | -1% | 2% | 0% | / | i
CCCCN(CCCC)CC1OCc2ccccc2CO1 | 15 | 4µM* | 5% | 17% | 2% | i
O=C(Cc1cn2ccsc2n1)N1CCCn2nc(C(O)C3CC3)cc2C1 (stereo not given) | / | / | / | 45µM* | / | /
Cc1ccc(S(=O)(=O)c2cnc(SCC(=O)Nc3ccc4c(c3)OCCO4)[nH]c2=O)cc1C | / | 1% | -6% | 0% | 1% | i
Cc1cn2nc(-c3nc(C4CCCN(C(=O)c5cccs5)C4)no3)cc2c(=O)[nH]1 (stereo not given) | / | / | / | 16% | / | /
CC(=O)C1=C(O)C(=O)N(c2ccc(Br)cc2)C1c1ccc(Br)cc1 (stereo not given) | -6 | 0% | -7% | 7.9µM* | -4% | -11%
O=C(Nc1ccccc1F)c1ccc(Cn2nc(N3CCN(c4ccccc4)CC3)ccc2=O)o1 | / | 2% | -6% | 45µM* | 28% | -22%
COc1ccc(CNC(=O)CN(c2ccc(C(C)C)cc2)S(=O)(=O)c2c(C)nn(C)c2C)cc1 | / | 3% | -1% | -13% | -2% | -11%
Cc1ccc([C@H]2N[C@]3(CCCN(Cc4ccc(F)cc4)C3=O)[C@H]3C(=O)N(Cc4ccccc4)C(=O)[C@@H]23)cc1 | / | 1% | / | 14µM* | / | -34%
Cn1nnc(NC(=O)c2ccc([N+](=O)[O-])cc2Cl)n1 | -29 | 0% | 3% | -1% | 7% | i
CC(=O)c1ccccc1NC(C(=O)NC1CCCCC1)C(C)C (stereo not given) | / | / | / | -30% | / | /
O=C(N/C(=C/c1ccco1)C(=O)N1CCCCC1)c1cccs1 | 8 | 11%[38.3 µM] | -2% | -29% | -8% | -3%[57.5 µM]
O=C(Nc1csnn1)c1csnn1 | -9 | 2% | -3% | 10µM* | 0% | 1%
SMILES | Giardia killer | PINK1 modulator | ERG Ets-DNA blk | ALOX12 inh | miR-21 reporter | PTHR1 ag
CCCCCNC(=O)C(c1cccc2ccccc12)n1c(=O)c(-c2ccco2)nc2ccccc21 (stereo not given) | / | / | / | 10µM* | / | -3%
COc1cc(/C=C2/C(=O)NN(c3ccc(Cl)cc3)C2=O)ccc1OC(=O)c1ccco1 | -30 | 4% | -1% | 8.9µM* | 0% | i
COc1ccccc1Nc1n[nH]c(=S)s1 | 9 | 0% | -2% | 14µM* | -22% | i
COc1ccc(-c2ccc3ncc(Nc4ccccc4)n3n2)cc1OC | / | / | / | 37%[176 µM] | / | /
Cc1cccc(NC(=O)c2ccccc2O)c1C | -10 | / | / | -20% | -26% | -31%[57.5 µM]
Cc1ccc(OCCC(=O)OCC(=O)NC(=O)NCc2ccccc2)cc1 | -4 | 0% | -6% | -1% | / | i
COc1ccccc1-c1cc(C(=O)Nc2sc3c(c2C#N)CCC(C)C3)c2ccccc2n1 (stereo not given) | 16 | 5% | 9% | -7% | -3% | i
CC(C)(C)c1ccc(C(=O)Nc2nc3c(s2)C[C@@H]2[C@](C)(CO)[C@H](O)CC[C@@]2(C)[C@@H]3CC(=O)N2CCOCC2)cc1 | / | / | / | 6% | / | /
CCOC(=O)C1CCCN(C(=O)c2cc(-c3ccco3)nc3ccccc23)C1 (stereo not given) | 8 | -2% | 1% | 8.9µM* | / | i
CC(C)N=c1scc(-c2cccs2)n1/N=C/c1ccc(O)c(O)c1O | 17 | 1% | 4% | 14µM* | 13% | i
O=C(c1cnccn1)N1CC(=O)N2[C@H](C1)[C@@H](c1ccc(Br)cc1)[C@@H]2CO | / | / | / | 5.6µM* | / | /
C/C(=N\NC(=S)NCc1ccccc1)c1ccccc1 | 20 | 3% | 11% | 40µM* | -43% | -21%
NC(=O)c1ccc(Cn2c(C(=O)c3cc(Cl)c(N)c(Cl)c3)c3ccccc3[n+]2[O-])cc1 | -1 | 7% | -7% | 18µM* | / | -27%
O=C1/C(=C\c2ccc(-c3ccccc3[N+](=O)[O-])o2)C(c2ccccc2)=NN1c1ccccc1 | -11 | -2% | -3% | -6% | 0% | -28%
COc1ccc(CNC(=S)N/N=C(/C)c2ccccc2)cc1 | -3 | -1% | -12% | ? | -70% | -15%
COC(=O)c1cccc(NC(=O)CCc2c(C)noc2C)c1 | 9 | 1% | -2% | 0% | / | -1%
O=C(CSc1cn(CCNC(=O)c2c(F)cccc2F)c2ccccc12)Nc1ccc2c(c1)OCCO2 | / | 7% | -2% | -15% | 8% | -3%
Cc1cc(C(=O)OCC(=O)Nc2sc3c(c2C#N)CCC(C)C3)c2ccccc2n1 (stereo not given) | 17 | -1% | 5% | 40µM* | -10% | -21%
